Compound activity from PubChem.
tim23-1 inh = growth inhibitors of tim23-1 mutant yeast; AID 463212; inhibition, % at 20 µM; S. cerevisiae tim23-1 growth, BacTiter-Glo luminescence, 24 h; 330,000 tested, 1.3% active;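 active = growth inhibition of the mutant yeast at or above 50%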;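 also: temperature-sensitive mutant grown at 25 °C; plate controls were DMSO-treated mutant yeast for no effect and medium wells lacking yeast for full effect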
tim10-1 inh = inhibits growth of tim10-1 mutant yeast | S. cerevisiae tim10-1 ts strain growth, BacTiter-Glo, 24 h | inhibition, % at 20 µM | 330,000 tested, 2.2% active | AID 463190;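 active = inhibition of at least 40%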;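 also: mutant grown at 25 °C; 0% = DMSO wells with yeast and 100% = wells holding no yeast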
PfHsp90 set2 = growth inhibition of yeast expressing Plasmodium Hsp90; S. cerevisiae expressing PfHsp90, BacTiter-Glo ATP, 48 h; yeast lacking PDR1 and PDR3 efflux regulators; inhibition, % at 9.4 µM; 310,000 tested, 0.32% active;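 active = every replicate shows inhibition above about 80%, whatever the replicate mean, limit read from the data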;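 also: 0% = DMSO neutral controls and 100% = 20 µM radicicol positive controls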
V-ATPase pH = regulators of yeast V-ATPase proton transport | S. cerevisiae, pHLuorin cytosolic pH fluorescence | response, % at 10 µM | 350,000 tested, 0.37% active; in the data active = response mostly above about 7.3%, no sharp cut-off; inactive = mostly below about 5.4%; also: actives read high
TIM10 inh = growth inhibitors of TIM10 yeast strain; 330,000 tested, 1.4% active; inhibition, % at 10 µM; AID 463195; S. cerevisiae TIM10 strain growth, BacTiter-Glo luminescence, 24 h;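 active = inhibition of 40% or more at the single tested concentration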;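 also: wild-type TIM10 isogenic control strain grown at permissive 25 °C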
SKKanGAS inh = SKKanGAS growth inhibition; S. pyogenes SKKanGAS, kanamycin growth, BacTiter-Glo, 6 h; 300,000 tested, 1.3% active; inhibition, % at 7.5 µM;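 active = mean replicate score, as percent of positive control median, at least 50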;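 also: strain carries kanamycin resistance gene driven by streptokinase promoter and grows in 40 µg/ml kanamycin; loss of luminescence reflects streptokinase promoter inhibition or plain growth inhibition; 0% = median of DMSO wells and 100% = positive control at its reference dose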
tim23-1 confirm = confirmation of tim23-1 mutant yeast growth inhibitors; inhibition, % at 20 µM; AID 463218; S. cerevisiae tim23-1 growth, BacTiter-Glo luminescence, 24 h; shares compounds with tim23-1 inh; 4,400 tested, 83% active;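 active = inhibition above about 39% in either of two replicate wells at 20 µM, limit read from the data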;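 also: temperature-sensitive tim23-1 mutant grown at 25 °C; 0% = DMSO wells with yeast and 100% = medium wells without yeast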
The depositor's hits bear a star; u = inconclusive; x = no result given. A selection: hits, their analogues and other compounds. The true share with any hit is near 4.6%.

SMILES | tim23-1 inh | tim10-1 inh | PfHsp90 set2 | V-ATPase pH | TIM10 inh | SKKanGAS inh | tim23-1 confirm
CCOC(=O)/C(C#N)=C/c1cc2ccccc2nc1N1CCCCC1 | 23.4 | 30.4 | -1.2 | -0.4 | 11.8 | -4.5 | x
CCC(C)Sc1cc(-c2nc3cc(C)ccn3c2NC2CCCCC2)ccc1OC (stereo not drawn) | 60.4* | 33.7 | 7.2 | 1.6 | 33.6 | x | 48.9*
O=C(NC(=S)Nc1ccc(Cl)cc1)c1ccccc1 | 44.1 | 24.2 | -2.0 | -0.5 | 30.6 | 19.1 | x
Oc1ccc2ccccc2c1C=Nc1ccccc1-c1nc2ccccc2[nH]1 | 51.8* | 39.3 | 4.5 | -1.6 | 14.9 | 9.1 | 46.5*
CCOC(=O)C1=C(N)Oc2cc(O)ccc2C1c1ccc(F)cc1F (stereo not drawn) | 56.0* | 12.2 | 14.4 | 0.2 | 22.5 | -0.1 | 59.1*
O=C(CSc1ccc2nnc(-c3ccc(Cl)cc3)n2n1)N1CCc2ccccc21 | -4.9 | 18.3 | 3.0 | 3.5 | 1.8 | 1.0 | x
O=C(CSc1nnc(CNC(=O)c2ccco2)o1)Nc1ccccc1F | -3.6 | -3.7 | -2.5 | 1.5 | -4.1 | -0.9 | x
O=C(/C=C/c1ccco1)NC(=S)Nc1ccccc1 | 53.8* | 21.3 | -14.3 | -3.1 | 5.2 | 1.7 | 28.8
COc1cc(/C=C/c2ccc3cccc(O)c3n2)ccc1O | 52.0* | 33.3 | -16.8 | -0.6 | 35.6 | 87.7* | 66.2*
O=C1CCCCC1Nc1ccc2ccccc2c1 (stereo not drawn) | x | x | -0.1 | -1.0 | x | x | x
O=C(NCCN1CCOCC1)C(=O)NCC1OCCCN1S(=O)(=O)c1cc(F)ccc1F (stereo not drawn) | 8.9 | -20.0 | 19.1 | -0.4 | -13.4 | 4.4 | x
O=C(/C=C/c1ccc2c(c1)OCO2)c1ccc(F)cc1 | 6.8 | 14.8 | -5.6 | 1.4 | 2.8 | 5.6 | x
O=c1cc(-c2ccccc2Cl)oc2c(NS(=O)(=O)c3cc(Cl)cc(Cl)c3O)ccc(O)c12 | 51.9* | 4.3 | x | 11.3 | 27.2 | 109.1* | -222.4
O=C(CC(=O)c1cc(Cl)ccc1O)c1ccccc1 | 55.5* | 34.2 | -38.8 | 2.0 | 23.1 | 111.1* | 65.0*
CC(C)c1ccc(S(=O)(=O)N(C)C2(C)CCS(=O)(=O)C2)cc1 (stereo not drawn) | 14.3 | 14.1 | 20.0 | -0.8 | 2.0 | -8.7 | x
N#Cc1cccc(C#N)c1Oc1ccc(S(=O)(=O)Nc2ccc(Cl)cc2)cc1 | -0.5 | -57.8 | 3.0 | -6.0 | -2.0 | 7.9 | x
COc1ccc(C(=O)Oc2ccc(C(=S)N3CCCC3)cc2)cc1OC | 18.0 | 37.8 | x | x | 3.9 | 1.8 | x
CCN(CC)CCOC(=O)c1ccc(NC(=O)C2(c3ccccc3)CCCC2)cc1 | 95.2* | -0.2 | -1.1 | 1.2 | 10.0 | 1.7 | 4.8
CCOC(=O)C1=C(C)N=c2s/c(=C\c3ccncc3)c(=O)n2C1c1ccc2c(c1)OCO2 (stereo not drawn) | 52.6* | 39.7 | x | 1.9 | 23.1 | 0.1 | 48.7*
C=CCc1cccc(/C=N/NC(=O)CNc2cccc3ccccc23)c1O | 57.1* | 27.3 | -31.1 | 2.5 | 19.4 | 7.8 | 72.7*
COc1ccc(/C=C2/C(=O)N(c3ccccc3)N=C2C)cc1Br | 55.6* | 32.3 | -27.9 | 1.9 | 21.0 | 3.8 | 44.6*
Oc1ccc(Oc2ccc(Oc3ccc(O)cc3)cc2)cc1 | 59.4* | -10.4 | -90.6 | 1.9 | -16.0 | 66.6* | 50.7*
O=C(CSC(=S)N1CCOCC1)Nc1nc(-c2ccccc2)c(-c2ccccc2)o1 | 11.2 | 11.6 | x | 2.7 | -0.8 | 41.5 | x
CNc1cnn(-c2ccccc2)c(=O)c1Cl | 30.4 | -5.5 | -17.9 | -3.0 | -0.2 | -1.7 | x
CC1Oc2cc3oc4c(O)c(O)ccc4c(=O)c3c(O)c2C1(C)C (stereo not drawn) | 69.5* | 34.1 | 103.9* | -0.1 | 17.0 | 52.7* | 70.1*
SMILES | tim23-1 inh | tim10-1 inh | PfHsp90 set2 | V-ATPase pH | TIM10 inh | SKKanGAS inh | tim23-1 confirm
O=C(Nc1ccc(-c2cn3ccsc3n2)cc1)c1ccc(F)c(S(=O)(=O)N2CCOCC2)c1 | -1.8 | -7.7 | x | -0.8 | 9.3 | 27.3 | x
Nc1nc(-c2ccc(NC(=O)c3ccco3)cc2)cs1 | 55.6* | 35.3 | 32.7 | 1.5 | 39.4 | 16.1 | 69.8*
C/C(=N\NC(=O)CCCC(=O)O)c1c(-c2ccccc2)c2cc(Cl)ccc2[nH]c1=O | -20.5 | 2.5 | 7.4 | 5.2 | 26.6 | -19.0 | x
Cc1ccccc1NC(=S)NC(=O)/C=C/c1ccco1 | 55.4* | 21.3 | 7.7 | 10.6 | 7.5 | 8.9 | 36.5
COC(=O)[C@H](CC(C)C)NC(=O)Cn1cnc2c(NCc3ccccc3)ncnc21 | 28.5 | 6.9 | -15.3 | 4.7 | -12.0 | x | x
COc1cc(NC(=S)Nc2ccccn2)cc(OC)c1 | 51.1* | 15.0 | 13.2 | 5.8 | 26.5 | -1.9 | 17.8
O=C(Nc1ccc(F)c([N+](=O)[O-])c1)c1cccs1 | 53.0* | -15.1 | 2.5 | -2.3 | 8.4 | -2.6 | 49.2*
CC1(C)CC(=O)C=C(c2cccc(Cl)c2O)C1 | 59.5* | -0.9 | -9.3 | -0.6 | 17.2 | x | 53.3*
Cc1cccc(C(=O)NC(=S)Nc2ccccc2C(F)(F)F)c1 | 50.8* | 29.8 | -30.9 | -2.4 | 21.8 | 1.4 | 38.0*
Cc1ccc(C)c(C(=O)Nc2ccncc2)c1 | 15.6 | 2.1 | -9.0 | 0.9 | -6.6 | -5.0 | x
CCOC(=O)c1ccc2c(c1)n(CC)c(/C=C/N(C)c1ccccc1)[n+]2CC | -17.8 | 1.7 | -10.2 | -3.0 | 1.1 | 2.4 | x
Cc1ccc2nc(NC(=O)c3ccccc3F)sc2c1 | 17.2 | 8.8 | -20.5 | -5.5 | 9.0 | 0.1 | x
COc1ccccc1N(C)S(=O)(=O)c1ccc(C)c(C(=O)Nc2nccs2)c1 | 32.3 | 25.8 | 9.0 | -0.3 | 3.8 | -6.5 | x
COC(=O)C1=C(C)N(CCCCCC(=O)O)C(=O)NC1c1ccccc1 (stereo not drawn) | 12.4 | 12.2 | -14.4 | 3.7 | 6.2 | 2.7 | x
Cc1ccc2nc(N3C(=O)CNC3=S)sc2c1 | 63.7* | 22.4 | 9.4 | -5.9 | 29.4 | 88.9* | 66.3*
O=C(N/N=C/c1ccc([N+](=O)[O-])s1)c1ccccc1 | 6.6 | -27.2 | -33.0 | -6.8 | -2.7 | 15.3 | x
Cc1cc(C(=O)N/N=C/c2ccc([N+](=O)[O-])s2)c2ccccc2n1 | 64.7* | 31.6 | -1.6 | 1.7 | 27.4 | 13.4 | 59.4*
O=C(N/N=C/c1cc([N+](=O)[O-])ccc1O)c1cc(-c2ccccc2)nc2ccccc12 | 57.5* | 38.6 | -19.7 | 2.6 | 35.6 | 89.7* | 58.3*
Cc1ccc(C(C)NC(=S)NCc2ccc(F)cc2)cc1C (stereo not drawn) | 10.8 | 27.6 | 50.7 | -4.0 | -43.0 | 2.8 | x
CN(C)S(=O)(=O)c1ccc2nc(NC(=O)c3cccs3)sc2c1 | 40.5 | 20.8 | 6.8 | 1.4 | 27.5 | -2.6 | x
O=[N+]([O-])c1cc(O)c2ncccc2c1 | 66.9* | 28.0 | x | x | 17.4 | u | 70.2*
COc1ccc(-c2cccc(NC(=O)c3cccs3)c2)nn1 | 61.7* | 9.5 | x | -1.5 | -10.4 | 22.4 | 56.0*
